# Shiga toxin inh = Shiga toxin inhibition | 290,000 tested, 9.2% active | inhibition, % at 38.7 µM | Vero cells, Shiga toxin protein synthesis inhibition reporter; in the data active = inhibition mostly above about 28%, no sharp cut-off; inactive = mostly below about 43%; also: 0% is about no effect
# NS1 function inh = influenza NS1 inhibition; Potency, µM (doses to about 46.1 µM), for the others: at the highest dose activity, positive = more growth; AID 2326; 270,000 tested, 0.4% active; calls by dose curve; also: potency is read from the fitted curve at half-maximal effect; actives are rising curves; nearly all actives have a fitted effect of over 50% in size
#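 S. cerevisiae expressing influenza A NS1, grown in glucose, washed, then diluted 1:100 into pH 6.0 -URA galactose medium with 23 nl compound. Growth recovery read as OD600; NS1-free strain serves as control.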
# Sm TGR inh = inhibitors of Schistosoma mansoni thioredoxin glutathione reductase. Q962Y6. purified TGR, DTNB reduction, TNB absorbance 405 nm. Potency, µM (top dose mostly 114 µM), for the others: top-dose activity change, negative = inhibition, most hits filed as inhibitors. 360,000 tested, 3% active. AID 485364; also: potency is read from the fitted curve at half-maximal effect; % is scaled to controls: 0 for no effect and ±100 for the full control effect; nearly all actives have a fitted effect of over 60% in size
#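 Kinetic colorimetric format: TGR-catalysed, NADPH-driven DTNB reduction monitored via TNB absorbance. Enzyme dispensed at 20 nM; compound exposure 15 min at room temperature before reaction start.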
# Pf growth 96h = P. falciparum growth inhibition at 96 hour, primary screen for plastid delayed-death inhibitors; P. falciparum luciferase reporter growth, 96 h; Potency, µM (top dose mostly 28.7 µM), for the others: at the highest dose activity change, negative = inhibition, usual class: inhibitors; 320,000 tested, 6.9% active; AID 504834; also: potency is read from the fitted curve at half-maximal effect; % is scaled to controls: 0 for no effect and ±100 for the full control effect
#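 Readout is luminescence from an integrated firefly luciferase in P. falciparum. Red cells, 2% hematocrit and 0.05% parasitemia final, were cultured with compound through two parasite generations (96 hours) at 37 C, 5% CO2.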
# Pf growth 48h = P. falciparum growth inhibition at 48 hours (one generation). Potency, µM (top dose mostly 28.7 µM), inactives show at the top dose activity change, negative = inhibition, usual class: inhibitors. P. falciparum luciferase growth in erythrocytes, 48 h. 310,000 tested, 5.9% active; also: potency is read from the fitted curve at half-maximal effect; % is scaled to controls: 0 for no effect and ±100 for the full control effect
#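 Cell-based growth assay: transgenic P. falciparum expressing firefly luciferase, cultured in red cells within RPMI 1640 containing 0.5% w/v Albumax, 24 mM bicarbonate and gentamycin. A drop in luciferase activity indicates inhibition.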
# Cycloheximide cs = counter-screen hit for Shiga toxin inhibitors, cycloheximide | max response, % | AID 2314 | 300,000 tested, 12% active | cell reporter, cycloheximide protein synthesis inhibition counterscreen; in the data active = max response mostly above about 13%, no sharp cut-off; inactive = mostly below about 14%; also: read at 38.3 µM for the half of the compounds with a filed dose; 0% is about no effect
# * hit, by the source's call; i = inactive; ? = inconclusive; / = no result given; [ ] = dose if it differs, or a comment. Only some compounds are listed: those with a hit (about 21% of all), similar ones and a draw of the others. Unless noted, calls follow the shape of the dose curve; as a rule, active = well fitted curve in the direction sought with a large enough effect; inconclusive = small, poorly fitted or top-dose-only effect, or another doubt; inactive = no such curve, though single readings can be large; an effect the other way counts as inactive or inconclusive.
SMILES,Shiga toxin inh,NS1 function inh,Sm TGR inh,Pf growth 96h,Pf growth 48h,Cycloheximide cs
Cc1cc(N2CCOCC2)ccc1/C=C1\SC(=O)N(C(C)C)C1=O,73.7,5.0%,-0.2%,203.2%,111.4%,38.9*
CCCCNC(=S)Nc1cc(S(=O)(=O)N2CCCCC2)ccc1C,-6.3,2.6%,2µM*,?,-11.4%,-0.4
Cc1ccc(OCCC(=O)Nc2ccc(S(=O)(=O)N3CCCC3)cc2)cc1,/,/,4.6%,?,?,/
COc1ccc(C(=O)Nc2ccc3c(c2)nc(CCNC(C)=O)n3C)cc1,31.9,-10.1%,9.3%,124.1%,/,22.9
CC1(CCc2ccccc2)NC(=S)N(c2ccccc2)N1 (stereo unspecified),42.4*,14.2%,-6.4%,?,12.4%,39.7*
Cc1ccc(Cl)cc1NS(=O)(=O)c1ccc2oc(=O)ccc2c1,-2.9,-12.9%,-1.7%,?,0.1%,-6.3
CCN(CC)c1ccc(/C=N/NC(=S)NCc2ccccc2)c(O)c1,-6.5,17.4%,1.9%,?,0.0%,-5.5
COc1cc(/C=C2/C(=O)CNC2=O)ccc1O,6.2,/,-2.2%,5.0%,i,-6.0
COc1ccc(S(=O)(=O)Oc2cccc(/C=N/N=C3/NC(=O)C(CC(=O)O)S3)c2)cc1 (stereo unspecified),-4.9,-2.3%,3.7%,?,5.6%,-1.8
COC(=O)CN1C(=O)C(O)(CC(=O)c2ccc(C)cc2)c2ccccc21 (stereo unspecified),15.8,-6.1%,-0.5%,?,-0.5%,-2.8
COCCCNC(=S)N/N=C/c1ccc(OC)cc1,12.5,0.4%,-31.1%,-55.8%,-52.6%,10.0*
CCOC(=O)c1ccc(COC(=O)c2ccc3c(c2)-c2ccccc2C3=O)cc1,-11.5,6.1%,7.5%,79.0%,50.8%,-3.2
Cc1ccc(CNC(=O)C(C)n2nc(C)c3sc4ccccc4c3c2=O)cc1 (stereo unspecified),/,/,3.8%,/,/,/
Cn1cc(Cl)c(C(=O)Nc2nc3ccc(Cl)cc3s2)n1,70.6*,-20.6%,2.8%,69.2%,105.9%,57.1*
Cc1[nH]n(-c2ccccc2)c(=O)c1C(=O)c1ccc([N+](=O)[O-])cc1,10.3,4.1%,2.9%,-22.0%,15.1%,1.7
CCCCCC(=O)N/N=C(\C)c1ccccn1,17.6,-4.0%,1.2%,?,1.65µM*,4.5
COc1ccc(Cl)cc1NC(=O)C1COc2ccccc2O1 (stereo unspecified),44.9*,/,0.2%,-6.9%,5.8%,38.1*
CCN1CCN(Cc2c(O)ccc3c2O/C(=C\C=C\c2ccccc2OC)C3=O)CC1,97.4*,5.6%,?,4.15µM*,2.94µM*,57.3*
CCCCCc1nc2c(=O)n(C)c3ccccc3c2o1,123.4*,-30.6%,5.8%,1.6%,?,64.4*
O=C1c2ccccc2C(Nc2cccnc2)N1Cc1ccccc1 (stereo unspecified),-20.3,3.9%,-11.0%,10.4µM*,/,-5.4
Cc1ccc(-c2nnn(CC(=O)N(Cc3ccco3)C(C(=O)NC(C)(C)C)c3cccs3)n2)o1 (stereo unspecified),1.8,-10.7%,17.8µM*,-8.6%,14.7µM*,-4.4
CS(=O)(=O)c1ccc(-c2nnn(CC(=O)N3CCCCC3)n2)cc1,-2.2,5.4%,-4.0%,11.7µM*,1.9%,1.0
CCc1ccc(C2c3c(-c4ccccc4O)n[nH]c3C(=O)N2Cc2cccnc2)cc1 (stereo unspecified),/,/,-0.1%,/,/,/
COc1ccc(-c2noc(-c3ccc(Cl)cc3)n2)cc1,48.4*,3.3%,-12.8%,?,221.5%,24.9*
Cc1csc2nc(CNC(=O)C3CCCCC3)cn12,9.8,0.7%,-1.2%,4.9%,9.4%,13.1*
SMILES,Shiga toxin inh,NS1 function inh,Sm TGR inh,Pf growth 96h,Pf growth 48h,Cycloheximide cs
CCCCC(=O)Nc1ccc(NC(=S)NC(=O)c2ccco2)cc1OC,24.5,2.7%,?,41.4%,69.6%,5.4
Cc1ccc(S(=O)(=O)c2cnc(-c3ccccc3)nc2N2CCN(C)CC2)cc1,6.6,-3.2%,20.2%,10.4µM*,?,-1.9
CC(NCC(=O)Nc1ccccc1C(=O)NC1CC1)c1cccc(C(F)(F)F)c1 (stereo unspecified),/,/,-3.8%,?,?,/
Cc1ccc(S(=O)(=O)c2nc(S(C)(=O)=O)sc2N2CCCCC2C)cc1 (stereo unspecified),-9.7,-7.0%,-19.9%,?,?,1.6
COc1ccc(N2CCN(C(=O)C3Cc4ccccc4CN3C(=O)c3ccccc3)CC2)cc1 (stereo unspecified),70.9*,/,-31.0%,?,?,60.8*
COc1ccc(OC)c(CC(=O)NC(c2ccccc2)c2ccccc2)c1,3.0,-1.0%,-1.5%,6.57µM*,?,-0.4
CC(=O)Nc1scc(C)c1-c1nc2ccccc2s1,3.6,-2.3%,4.9%,0.0%,?,7.7
CCCN1CCN(CCCNC(=O)CN2C(=O)c3cccnc3Oc3ccc(C)cc32)CC1,10.6,-2.3%,-8.8%,3.1%,1.2%,4.6
Cc1cc(Nc2ccc(N(C)C)cc2)n2ncnc2n1,97.7*,-2.8%,-4.8%,7.3%,2.33µM*,43.5*
Cc1nc(C)c(-c2ccc(SCC(=O)Nc3cccc(F)c3)nn2)s1,25.1,5.1%,-2.9%,?,6.0%,20.5
CCCSc1ccc2nc(NC(=O)OC)[nH]c2c1,141.2*,-4.9%,-5.0%,222.7%,111.1%,35.1*
COc1ccc(NC(=O)c2ccc([N+](=O)[O-])o2)cc1,21.4,-62.1%,?,0.0%,?,9.4
COc1ccc(CCNC(=O)Cn2cc(S(=O)(=O)Cc3ccc(F)cc3)c3ccccc32)cc1OC,/,/,-1.7%,/,/,/
Cc1ccc(C(C(=O)NCC2CCCO2)N(Cc2ccccc2)C(=O)c2ccc(-c3ccccc3)[nH]2)o1 (stereo unspecified),11.0,27.2%,-7.6%,?,8.28µM*,5.5
O=[N+]([O-])c1ccc(NC(=S)NCCc2ccc(Cl)cc2)cc1,-6.6,-46.1%,?,1.85µM*,2.33µM*,5.4
COc1cccc(NC(=S)N(CCN(C)C)C(C)c2ccncc2)c1 (stereo unspecified),2.1,-3.3%,9.4%,-6.0%,-18.5%,-4.7
O=C(Cc1c[nH]c2ccccc12)N1CCN(S(=O)(=O)c2cccc(Cl)c2Cl)CC1,/,/,-9.9%,?,?,/
CCOc1ccc(OCCCCn2cnc3ccccc3c2=O)cc1,-3.7,-9.6%,4.4%,55.6%[1.15 µM],0.0%,4.2
O=C(CSCc1c(F)cccc1Cl)NCc1ccco1,23.7,-3.6%,-2.5%,60.6%,?,26.0*
NC(N)=NCC1COc2ccccc2O1 (stereo unspecified),/,/,/,2.13µM*,?,/
CC(=O)Nc1ccc(Nc2cc(C)nc3c(-c4ccccc4)c(C)nn23)cc1,14.8,-20.3%,10.6%,3.7µM*,?,6.9
CCOc1ccccc1N1C(=O)CC(Nc2ccc(N3CCOCC3)cc2)C1=O (stereo unspecified),-16.2,?,17.8µM*,111.9%,?,-3.9
C#CCOCCOCCOCCNc1nc(N2CCN(C(=O)CCCCCCCCCCNC(=O)[C@H](CCCCN)n3cc(CCO)nn3)CC2)nc(N2CCN(C(=O)CCCCCCCCCCNC(=O)[C@H](CCCCN)n3cc(CCCC(=O)O)nn3)CC2)n1,/,/,-11.0%,?,?,/
Cc1ccc(C(=O)OCC(=O)N(C)c2c(N)n(Cc3ccccc3)c(=O)[nH]c2=O)s1,/,/,0.6%,14.2%,5.7%,/
CCOC(=O)C(NC(=O)c1ccccc1Cl)(Nc1sc2c(c1C(N)=O)CCC2)C(F)(F)F (stereo unspecified),-24.6,12.1%,39.8µM*,4.15µM*,?,-2.2
COC(=O)CN1C2=NCCCN2c2ccccc21,-12.3,5.0%,/,80.3%,32.2%,-1.9
O=C(CCl)Nc1ccc(N2CCCCCC2)cc1,57.6,-35.7%,/,?,?,20.1*

# Source: PubChem BioAssay
